High-throughput results (PubChem BioAssay)
Shown are actives, neighbours in structure and some others; about 2.2% of the full set was active somewhere.
VLA-4 inh: inhibition in a human VLA-4 binding assay | P13612 | VLA-4 expressing cells, ligand binding flow cytometry | inhibition, % (about 7 µM as worked out from the volumes in the protocol) | 330,000 tested, 0.2% active | AID 2557; in the data active = inhibition above about 50%
MEKK3 PB1 HTS: modulators (inhibitors or enhancers) of MEK5 binding to human MEKK3 PB1 domain. binding response (% of control), % at 10 µM. bead-based flow cytometry, Alexa488-MEK5 binding to MEKK3; actives lie on both sides; 0 = blocked by unlabeled MEK5, 100 = vehicle. 290,000 tested, 1.4% active;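 active = binding response more than 3 SD above or below the average of its plate-row segment, actives on both sides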;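 also: Alexa488 bead fluorescence after subtracting the streptavidin-only scavenger bead signal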
Target sequence (Q99759 whole entry, looked up, the tested form may be a part): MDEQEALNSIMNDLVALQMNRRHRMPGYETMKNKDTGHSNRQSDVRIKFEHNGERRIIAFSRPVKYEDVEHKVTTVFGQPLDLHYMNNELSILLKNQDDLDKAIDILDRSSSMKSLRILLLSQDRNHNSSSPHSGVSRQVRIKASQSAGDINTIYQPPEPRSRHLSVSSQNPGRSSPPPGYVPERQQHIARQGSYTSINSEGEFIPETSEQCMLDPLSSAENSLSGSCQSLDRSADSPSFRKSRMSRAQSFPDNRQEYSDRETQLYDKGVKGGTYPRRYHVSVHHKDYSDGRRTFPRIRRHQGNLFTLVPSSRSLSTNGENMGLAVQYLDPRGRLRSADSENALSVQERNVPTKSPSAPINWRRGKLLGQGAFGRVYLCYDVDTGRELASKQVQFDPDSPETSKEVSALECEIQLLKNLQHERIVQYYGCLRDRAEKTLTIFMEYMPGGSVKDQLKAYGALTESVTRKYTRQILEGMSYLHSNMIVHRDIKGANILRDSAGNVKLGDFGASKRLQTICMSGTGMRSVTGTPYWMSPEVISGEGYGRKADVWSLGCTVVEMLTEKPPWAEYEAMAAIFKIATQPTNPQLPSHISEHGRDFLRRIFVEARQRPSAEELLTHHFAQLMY
MEKK2 mut-MEK5: signal of MEK5 binding to mutant human MEKK2 PB1 domain. bead flow cytometry, Alexa488-MEK5 binding to MEKK2 mutant. percent response, % at 10 µM. 290,000 tested, 0.35% active. AID 1530; in the data active = percent response above about 24%, passing the limit was not always enough
MEKK2wt PB1 HTS: raises or lowers MEK5 binding to wildtype human MEKK2 PB1 domain; Q9Y2U5; bead flow cytometry, Alexa488-MEK5 binding to MEKK2 WT; actives lie on both sides; binding response (% of control), % at 10 µM; 290,000 tested, 1.1% active; in the data active = binding response below about 67% or above about 130%
MEKK2wt confirm: raises or lowers MEK5 binding to wildtype human MEKK2, retest; shares compounds with MEKK3 PB1 HTS; bead flow cytometry, Alexa488-MEK5 binding to MEKK2 WT; actives lie on both sides; binding response (% of control), % at 10 µM; 5,900 tested, 2.4% active; in the data active = binding response below about 16% or above about 210%; inactive = in between
MEKK2mut confirm: signal of MEK5 binding to mutant human MEKK2, retest | AID 1893 | 5,900 tested, 2% active | percent response, % at 10 µM | shares compounds with MEKK3 PB1 HTS | bead flow cytometry, Alexa488-MEK5 binding to MEKK2 mutant; in the data active = percent response mostly above about 71%, no sharp cut-off; inactive = mostly below about 38%;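 also: higher means compound restores mutant binding toward wildtype level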
MEKK3-MEK5 inh: MEKK3-MEK5 PB1 inhibition, single concentration confirmation; shares compounds with MEKK3 PB1 HTS; binding response (% of control), % at 10 µM; bead flow cytometry, Alexa488-MEK5 binding to MEKK3; hits give low values; 5,900 tested, 1.8% active;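 active = binding response below 72% of control, or above a set upper limit, though filed actives all read lower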;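 also: lower values mean stronger disruption of MEK5 binding to MEKK3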
Each line names hits and unclear results; the compound was inactive in the other large screens (follow-up assays come after a bar, where shown); [ ] = another dose, or the depositor's remark.

COc1ccc(/C=C(/NC(=O)/C=C/c2ccccc2)C(=O)N2CCOCC2)cc1	MEKK3 PB1 HTS 149 | MEKK2wt confirm inactive | MEKK2mut confirm inactive | MEKK3-MEK5 inh inactive
CCN(CC)CCN(C(=O)c1ccc([N+](=O)[O-])cc1)c1nc2c(OC)cccc2s1	none
Cc1cc(N2CCC(N(C)C3CCCC3)CC2)nc2cc(O)ccc12	MEKK2 mut-MEK5 24, MEKK2wt PB1 HTS 142 | MEKK2wt confirm inactive | MEKK2mut confirm inactive | MEKK3-MEK5 inh inactive
COc1ccc(CCC(C)N2CCOCC2)cc1 (configuration not stated)	none
Cc1c(Cl)cccc1NC(=O)c1cccnc1	none
CN(Cc1ccc(Cl)cc1)C(=O)CNC(=O)C12CC3CC(CC(C3)C1)C2	none (no result: MEKK3 PB1 HTS, MEKK2 mut-MEK5, MEKK2wt PB1 HTS)
COc1ccc(CCNCC2C(Oc3ccc(Cl)cc3)C(=O)N2c2ccccc2C)cc1OC (configuration not stated)	MEKK2wt PB1 HTS 155 | MEKK2wt confirm inactive | MEKK2mut confirm inactive | MEKK3-MEK5 inh inactive
CCN(CC)c1ccc(/C=N/NC(=O)c2nnn(-c3nonc3N)c2C(C)C)c(O)c1	MEKK3 PB1 HTS 2.0[inhibitor], MEKK2wt PB1 HTS 1.0[inhibitor] | MEKK2wt confirm inactive | MEKK2mut confirm inactive | MEKK3-MEK5 inh inactive
CCCCC(=O)NC(=S)Nc1cccc(NC(=O)c2ccccc2)c1	MEKK3 PB1 HTS 49[inhibitor] | MEKK2wt confirm inactive | MEKK2mut confirm inactive | MEKK3-MEK5 inh inactive
COc1cc(OC)cc(C(=O)Nc2ccc3c(c2)COC3=O)c1	none
COc1ccc(N(CC(=O)NC2CCCCCC2)S(=O)(=O)c2ccccc2)cc1Cl	none
NS(=O)(=O)c1ccc(NC(=O)c2c(F)cccc2Cl)cc1	MEKK3 PB1 HTS 131 | MEKK2wt confirm inactive | MEKK2mut confirm inactive | MEKK3-MEK5 inh inactive
CCCn1c(C)cc(C(=O)COC(=O)c2ccc[nH]c2=O)c1C	MEKK3 PB1 HTS 130.0 | MEKK2wt confirm inactive | MEKK2mut confirm inactive | MEKK3-MEK5 inh inactive
O=C1OC(/C=C/c2ccccc2)=NC/1=C/C=C/c1ccccc1	none
COC(=O)c1c(C)oc(C)c1S(=O)(=O)N(Cc1ccccc1)C(C)C	MEKK3 PB1 HTS 129 | MEKK2wt confirm -2.0[inhibitor] | MEKK2mut confirm inactive | MEKK3-MEK5 inh inactive
NCC(c1ccc(Cl)cc1Cl)c1c[nH]c2ccccc12 (configuration not stated)	MEKK2wt PB1 HTS 141 | MEKK2wt confirm inactive | MEKK2mut confirm inactive | MEKK3-MEK5 inh inactive
CC1CCN(C(=O)c2ccc(N3CCOCC3)c([N+](=O)[O-])c2)CC1	none (no result: MEKK3 PB1 HTS, MEKK2 mut-MEK5, MEKK2wt PB1 HTS)
CCOC(=O)c1c(C)[nH]c(C(=O)COC(=O)c2cccnc2Cl)c1C	none (no result: MEKK3 PB1 HTS, MEKK2 mut-MEK5, MEKK2wt PB1 HTS)
NC(=O)c1cnn2c(-c3ccc(Cl)cc3Cl)ccnc12	none
Cc1ccc(NC(=O)COc2ccccc2C(=O)Nc2ccccc2)cc1Cl	MEKK2 mut-MEK5 68, MEKK2wt PB1 HTS 146 | MEKK2wt confirm inactive | MEKK2mut confirm inactive | MEKK3-MEK5 inh inactive
CC(=O)Nc1ccc(N=Cc2c(O)c(C(=O)Nc3ccccc3)cc3ccccc23)cc1	MEKK2wt PB1 HTS 10[inhibitor] | MEKK2wt confirm inactive | MEKK2mut confirm inactive | MEKK3-MEK5 inh inactive
Cc1nc2ccc(NC(=O)c3cccnc3)cc2s1	MEKK3 PB1 HTS 50[inhibitor] | MEKK2wt confirm inactive | MEKK2mut confirm inactive | MEKK3-MEK5 inh inactive
Cc1ccc(NC2CCCN(C(=O)c3ccoc3)C2)cc1C (configuration not stated)	none
Cc1cc(C)n(-c2nc(NC(C)(C)C)nc(NC(C)(C)C)n2)n1	none
O=C(CSc1ccc2nnc(-c3ccc(F)cc3)n2n1)N1CCCc2ccccc21	MEKK3 PB1 HTS 134 | MEKK2wt confirm inactive | MEKK2mut confirm inactive | MEKK3-MEK5 inh inactive
CC(C(=O)NCCc1ccc(F)cc1)N1CCN(Cc2ccccc2)CC1 (configuration not stated)	none
O=S(=O)(c1cccc2nsnc12)N1CCNCC1	none
Cc1cc(C(=O)c2cnc(/N=C/N(C)C)s2)cc(C)c1O	MEKK3 PB1 HTS 0.0[inhibitor], MEKK2wt PB1 HTS 0.0[inhibitor] | MEKK2wt confirm inactive | MEKK2mut confirm inactive | MEKK3-MEK5 inh inactive
CCC(C)c1ccc(OCC(=O)Nc2ccc3[nH]c(=O)[nH]c3c2)cc1 (configuration not stated)	MEKK3 PB1 HTS 198 | MEKK2wt confirm inactive | MEKK2mut confirm inactive | MEKK3-MEK5 inh inactive
Cc1[nH]c2ccccc2c1/C=N/NC(=O)c1ccc(N)cc1	none
Cc1cccc(CN2CCN(CC(=O)NCCCN3CCCC3=O)C2=O)c1	none
COc1ccc(S(=O)(=O)NCC2CCCN(Cc3cccnc3)C2)cc1 (configuration not stated)	MEKK2wt PB1 HTS 56[inhibitor] | MEKK2wt confirm inactive | MEKK2mut confirm inactive | MEKK3-MEK5 inh inactive
O=C(O)CCCC(=O)N1CCN(c2nc(-c3ccccc3Cl)c3cc(Br)ccc3n2)CC1	MEKK2 mut-MEK5 26 | MEKK2wt confirm inactive | MEKK2mut confirm inactive | MEKK3-MEK5 inh inactive
Cc1[nH]n(-c2ccccc2)c(=O)c1/C=N/NC(=O)COc1ccccc1[N+](=O)[O-]	MEKK3 PB1 HTS 158 | MEKK2wt confirm inactive | MEKK2mut confirm inactive | MEKK3-MEK5 inh inactive
CCOC(=O)C1(Cc2cccc(F)c2)CCN(Cc2nc(CC)[nH]c2C)CC1	MEKK3 PB1 HTS 71[inhibitor] (no result: MEKK2wt PB1 HTS) | MEKK2wt confirm inactive | MEKK2mut confirm inactive | MEKK3-MEK5 inh inactive
CCCCCCOC(=O)C(C#N)c1nc2ccccc2nc1N1CCN(CC)CC1 (configuration not stated)	MEKK2wt PB1 HTS 158 | MEKK2wt confirm inactive | MEKK2mut confirm inactive | MEKK3-MEK5 inh inactive
COc1ccccc1NC(=O)C(C)OC(=O)C1CCN(S(=O)(=O)c2ccc(C)c(C)c2)CC1 (configuration not stated)	none (no result: MEKK3 PB1 HTS, MEKK2 mut-MEK5, MEKK2wt PB1 HTS)
NC(=O)NC(CC(=O)NNC(=O)c1ccccn1)c1ccccc1Cl (configuration not stated)	none (no result: MEKK3 PB1 HTS, MEKK2 mut-MEK5, MEKK2wt PB1 HTS)
COc1cccc(-c2cc3nc(-c4ccccc4)cc(N4CCC5(CC4)OCCO5)n3n2)c1	MEKK3 PB1 HTS 125, MEKK2 mut-MEK5 25, MEKK2wt PB1 HTS 137 | MEKK2wt confirm inactive | MEKK2mut confirm inactive | MEKK3-MEK5 inh inactive
CC1=C(C(=O)Nc2ccc(C(=O)NC(C)c3ccccc3)cc2)SCCO1 (configuration not stated)	none
CCC(C)NC(=O)/C=C1\Sc2ccccc2NC1=O (configuration not stated)	MEKK3 PB1 HTS 135 | MEKK2wt confirm inactive | MEKK2mut confirm inactive | MEKK3-MEK5 inh inactive
OCC1OC(n2cnc3c(NC4CCCC4)ncnc32)C(O)C1O (configuration not stated)	none
O=C(Nc1nc(-c2ccccc2)c(C(=O)c2ccccc2)s1)c1ccc(S(=O)(=O)N2CCCC2)cc1	MEKK3 PB1 HTS 135 | MEKK2wt confirm inactive | MEKK2mut confirm inactive | MEKK3-MEK5 inh inactive
Cc1ccc([N+](=O)[O-])cc1S(=O)(=O)Nc1ccc(C(=O)N(C)C)cc1	none
CC1(C)CC(=O)C2=C(C1)N1C(=C(C#N)C2c2ccc(Cl)cc2)N=C(N)c2ccccc21 (configuration not stated)	MEKK3 PB1 HTS 1.0[inhibitor], MEKK2wt PB1 HTS 2.0[inhibitor] | MEKK2wt confirm inactive | MEKK2mut confirm inactive | MEKK3-MEK5 inh inactive
